Assay outcomes (PubChem BioAssay)
Rows were chosen to be rich in hits. Some 22% of all compounds tested hit in one or more screens of this group.
CYP2C9 act – activators of human CYP2C9. P11712. recombinant CYP2C9, luciferin-H conversion, luminescence; stronger effect = higher value; factor 1 = untreated enzyme, 0 = blocked. activation factor at 5 µM. actives 1.4% (n = 96,000);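 active = activation factor of 2 or more for CYP2C9 at a 5 µM dose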
Measles CPE – protection of cells from measles virus | Measles virus-infected cells, CPE protection, absorbance | protection (pct of control), % at 4 µM | actives 1.5% (n = 140,000) | AID 841; in the data active = protection mostly above about 24%, no sharp cut-off; inactive = mostly below about 26%
CYP2C9 inh – blocks human cytochrome P450 2C9 | P11712 | CYP2C9 Supersomes, luciferin-H conversion, luminescence | inhibition, % at 5 µM | actives 20% (n = 96,000) | AID 777;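 active = blocking of liver enzyme CYP2C9 beyond about 50% at 5 µM, limit read from the data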
CYP2C19 inh – blocks human cytochrome P450 2C19. CYP2C19 Supersomes, luciferin-H EGE luminescence, 30 min. inhibition, % at 5 µM. actives 21% (n = 96,000). AID 778;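 active = CYP2C19 inhibition above a set limit at 5 µM in the primary screen, cut at about 50% in these data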
Target sequence (P33261 whole entry, looked up): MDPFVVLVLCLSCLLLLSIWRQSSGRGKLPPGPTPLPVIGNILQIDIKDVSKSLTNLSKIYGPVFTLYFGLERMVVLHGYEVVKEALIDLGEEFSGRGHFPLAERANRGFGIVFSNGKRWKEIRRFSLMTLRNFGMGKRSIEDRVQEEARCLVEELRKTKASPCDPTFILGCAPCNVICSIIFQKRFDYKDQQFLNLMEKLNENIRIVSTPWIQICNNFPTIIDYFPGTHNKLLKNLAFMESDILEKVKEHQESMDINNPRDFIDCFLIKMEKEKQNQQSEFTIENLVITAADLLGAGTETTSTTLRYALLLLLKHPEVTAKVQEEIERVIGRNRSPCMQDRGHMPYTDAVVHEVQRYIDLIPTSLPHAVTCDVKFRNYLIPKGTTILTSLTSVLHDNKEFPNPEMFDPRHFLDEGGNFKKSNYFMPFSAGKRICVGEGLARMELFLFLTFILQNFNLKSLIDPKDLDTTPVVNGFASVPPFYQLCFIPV
CYP2C19 activ – cytochrome P450 2C19 (human) activation; 96,000 tested, under 10 active; P33261; recombinant CYP2C19, luciferin-H EGE luminescence; stronger effect = higher value; 0 = fully inhibited enzyme, 1 = untreated enzyme; activation factor at 5 µM;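 active = activation factor of at least 2 at 5 µM in the primary screen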
Hits are given with their value; n = inactive; x = not tested or not shown.

SMILES	CYP2C9 act	Measles CPE	CYP2C9 inh	CYP2C19 inh	CYP2C19 activ
Cc1ccc(OCC(=O)NNC(=O)C2CCN(c3nc(C)cc(C)n3)CC2)cc1	n	n	n	n	n
Cc1nn(-c2cccc(Cl)c2)c2c1C(c1ccncc1)C(C#N)=C(N)O2 (configuration not stated)	n	n	62	50	n
CCn1c(=O)c2cc(C(=O)NCCN3CCOCC3)sc2c2ccccc21	n	n	n	n	n
Cc1cccc(C)c1OCC(O)Cn1nnc2ccccc21 (configuration not stated)	n	n	n	59.4	n
CC(SC1=NCCS1)C(=O)Nc1nnc(-c2ccc(F)cc2)s1 (configuration not stated)	n	n	n	n	n
O=C(NCCCNCc1ccccc1)c1ccncc1	n	40	n	n	n
O=C(Nc1nc(-c2ccc(S(=O)(=O)N3CCCC3)cc2)cs1)C1COc2ccccc2O1 (configuration not stated)	n	n	92.2	61.8	n
CCOC(=O)N1CCN(C(=O)CN2C(=O)CC(C)(C)S(=O)(=O)c3ccccc32)CC1	n	n	n	54.9	n
COc1ccc(OC)c(C2CC(=O)N3CN(c4ccccc4F)CSC3=C2C#N)c1 (configuration not stated)	n	n	89	n	n
CCc1nnc(NC(=O)CSc2ccc(-c3nc4ccc(C)cc4[nH]3)cn2)s1	x	n	x	x	x
CCOC(=O)c1ccc(CSc2nncn2N)o1	n	n	n	n	n
COc1ccc(C(CNC(=O)c2ccccc2C)N2CCCC2)cc1 (configuration not stated)	n	n	n	n	n
O=C(NCc1n[nH]c(=S)n1-c1cccc(Cl)c1)c1ccc(S(=O)(=O)N2CCCC2)cc1	n	n	61	n	n
Cc1nc(NC(=O)CSc2nc3cccnc3n2Cc2ccccc2)sc1C	n	n	59	63	n
COc1ccc(CNC(=O)CCSc2nc(-c3ccc4c(c3)OCO4)cc(C(F)(F)F)n2)cc1	x	n	x	x	x
O=C(CSc1nnc(COc2ccccc2)o1)c1ccccc1	n	n	n	n	n
COc1ccc(CNC(=O)Cn2nc(-c3ccc4c(c3)OCCO4)ccc2=O)cc1	n	n	60	n	n
CCC1S/C(=C(\C#N)C(=O)NCc2ccco2)N(c2ccc(Br)cc2)C1=O (configuration not stated)	n	n	51.3	n	n
CCN(C(=O)COC(=O)c1cc(-c2ccccc2)nc2c1c(C)nn2-c1ccc(C)cc1)C1CCS(=O)(=O)C1 (configuration not stated)	x	n	x	x	x
COC(=O)c1nn(-c2ccc3c(c2)OCO3)cc1O	n	n	n	n	n
O=C(Nc1ccccc1)C1CC=CCC1C(=O)OCC1CCCO1 (configuration not stated)	n	n	n	n	n
Cc1nn(C(C)(C)C)c(OC(=O)c2ccc3c(c2)OCO3)c1Sc1ccccc1	n	n	n	n	n
O=C(Cc1ccc(Cl)cc1)NNC(=O)c1cnccn1	x	n	x	x	x
S=C(NC1CCCCC1)c1ccc2c(c1)OCO2	n	n	n	83.3	n
O=C1/C(=C/c2cccs2)Cc2ccccc21	x	n	x	x	x
SMILES	CYP2C9 act	Measles CPE	CYP2C9 inh	CYP2C19 inh	CYP2C19 activ
CCN(CC)CCCNC(CC(=O)Nc1cccc([N+](=O)[O-])c1)C(=O)O (configuration not stated)	x	n	x	x	x
COc1cccc(-n2nnc3c(=O)n(CC(=O)N4CCC(Cc5ccccc5)CC4)cnc32)c1	n	n	n	n	n
COc1ccc(-n2c(Cn3c(=O)sc4ccccc43)nnc2SCC(=O)N2CCOCC2)cc1	n	n	n	n	n
C=CCc1cccc2cc(C(=O)N(C)C)c(=O)oc12	3	n	n	n	n
Cc1ccccc1C(=O)N1CCc2cc(-c3nc(NC(=O)Cc4ccc5c(c4)OCO5)sc3C)ccc21	x	62.1	x	x	x
COc1ccccc1NS(=O)(=O)c1ccc(C)c(C(=O)NCC2CCCO2)c1 (configuration not stated)	n	n	n	n	n
Cc1cc(C(=O)CSc2nnc(-c3cccc(F)c3)n2N)c(C)n1Cc1ccc2c(c1)OCO2	n	n	n	n	n
Cc1cccc(C(=O)N2CCN(c3ccc(C(F)(F)F)cn3)CC2)c1C	n	n	n	74.2	n
O=c1c2cc(N3CCOCC3)ccc2[nH]c(=S)n1CCCN1CCCCCC1	n	n	n	n	n
O=C(NCC1CCCO1)c1ccc(CS(=O)(=O)c2c(Cl)cccc2Cl)o1 (configuration not stated)	n	n	n	54	n
COc1ccccc1N1CCN(C(=O)c2cc3c(=O)n(C)c4ccccc4c3n2C)CC1	n	n	60.6	88.9	n
N#CC1=C(N)Oc2cc(N)ccc2C1C1CCCCC1 (configuration not stated)	n	n	n	84	n
Cc1ccc(NC(=O)CC(O)(C(F)(F)F)C(F)(F)F)cc1	n	n	n	59	n
O=C(NCCN1CCOCC1)C(=O)NCC1OCCN1C(=O)c1ccc(Cl)cc1 (configuration not stated)	x	n	x	x	x
CC(OC(=O)c1nc(-c2ccccc2)n(-c2ccccc2)n1)C(=O)Nc1cc(Cl)cc(Cl)c1 (configuration not stated)	x	n	x	x	x
O=C(CSc1nc(N2CCCCC2)nc(N2CCCCC2)n1)c1ccccc1	n	n	79	n	n
CC(Cl)C(=O)Nc1ccccc1C#N (configuration not stated)	x	n	x	x	x
CCOC(=O)C1(C)NC(c2ccc(N(C)C)cc2)C2C(=O)N(CC)C(=O)C21 (configuration not stated)	n	n	n	n	n
C=COCCNC(=O)Nc1ccc(Cl)c(Cl)c1	x	n	x	x	x
COc1ccc(-n2c(CCc3ccccc3)nnc2SCC(=O)NCc2ccccc2)cc1	n	n	n	n	n
COC(=O)c1ccc(CSc2nnc(CNC(=O)c3ccc(OC)cc3)o2)o1	n	n	n	n	n
Cn1c(CSCc2ccccc2)n[nH]c1=S	x	n	x	x	x
COc1ccccc1Nc1nc(-c2sc(NC(=O)c3ccco3)nc2C)cs1	n	n	63	n	n
CCOC(=O)Cn1c(=O)oc2cc(S(=O)(=O)NC(C)c3ccccc3)ccc21 (configuration not stated)	n	n	51	78	n
Cc1ccc(OC(=O)c2cccc(S(=O)(=O)N3CCCC3)c2)c(-n2nc3ccccc3n2)c1	x	n	x	x	x
SMILES	CYP2C9 act	Measles CPE	CYP2C9 inh	CYP2C19 inh	CYP2C19 activ
C=CCn1c(SCC(=O)NCc2ccccc2)nnc1-c1ccccc1O	n	n	74	71	n
O=C(c1ccc2c(c1)OCO2)N(CC1CCCO1)C1(C(=O)NC2CCCCC2)CCCCC1 (configuration not stated)	n	n	71.1	69.6	n
CCCC(=O)Nc1sc2c(c1C#N)CCCC2	n	n	50.1	n	n
c1ccc2[nH]c(SCc3cscn3)nc2c1	n	n	n	91.0	n
CCOC(=O)N1CCN(C(=O)C(=O)Nc2ccc3nc4n(c(=O)c3c2)CCCCC4)CC1	n	n	52.3	n	n
Cc1ccc(-c2nc3sc4c(c3c(=O)n2N)CC(C)(C)OC4)cc1	n	n	n	n	n
Cc1ccc(N2C(=O)c3ccccc3C2Nc2ccc(S(=O)(=O)N3CCCCC3)cc2)nc1 (configuration not stated)	n	n	n	n	n
CCC(c1nnnn1C(C)(C)CC)N(CCCO)Cc1cc2cc(C)cc(C)c2[nH]c1=O (configuration not stated)	n	n	76	63	n
